High-throughput results as filed in PubChem BioAssay.
In the library only some 7.2% were active in any assay of this set; here they are far more common.
MARV entry inh – blocks Marburg virus binding to or entry into cells. Marburg virus pseudotyped entry inhibition, cell reporter. AID 540276. Potency, µM (titrated, usually from 37.8 µM), actives largely listed as inhibitors. 300,000 tested, 1.8% active; calls by dose curve; tested in HEK293 cells
HCV inhibitor – inhibitors of hepatitis C virus infection. Huh7.5.1 HCVcc-Cre infection, luciferase reporter, 44 h. AID 651820. 340,000 tested, 3.4% active. Potency, µM (doses to about 41.8 µM), most hits filed as inhibitors
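Cells seeded at 1,000/well and cultured 4 h, then compounds added followed by HCVcc-Cre virus (~0.5 moi). After 44 h further culture, luciferase substrate was added, plates held 15 min at room temperature, and luminescence read for 15 sec.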
Sm TGR block – blocks Schistosoma mansoni thioredoxin glutathione reductase | 360,000 tested, 3% active | purified TGR, DTNB reduction, TNB absorbance 405 nm | Potency, µM (top dose mostly 114 µM), actives largely listed as inhibitors | AID 485364; also: nearly all actives have a fitted effect of over 60% in size
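TGR 20 nM + NADPH 100 uM (dispensed conc.), cpd preinc 15 min RT; start with NADPH (500 uM addition) then DTNB (15 mM addition). Kinetic TNB absorbance, 405 nm filter. Four-parameter Hill fit across titration.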
FMDV inh – foot and mouth disease virus antiviral activity | FMDV antiviral cell-based qHTS | Potency, µM (highest dose often 57.9 µM), most hits filed as inhibitors | 410,000 tested, 1.2% active | AID 1159524; calls by dose curve; tested in HEK293T cells; also: read-out not given here; nearly all actives have a fitted effect of over 45% in size
RE007 growth inh – less growth of the S. pombe RE007 Vpr strain. S. pombe RE007 Vpr strain, BacTiter-Glo ATP luminescence, 24 h. Potency, µM (highest dose often 92.2 µM), hits mostly inhibitors. 360,000 tested, 0.21% active; active = well fitted falling curve with a large enough effect; inconclusive = small, poorly fitted or top-dose-only effect; inactive = no such curve, though single readings can be large or run the other way; also: nearly all actives have a fitted effect of over 50% in size
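Fission yeast strain RE007, carrying one chromosomally integrated HIV-1 vpr copy, was seeded at OD 0.01 in PMG+AL medium with 23 nL pinned compound. After 24 h at 30 °C and 99% humidity, viability was read by BacTiter-Glo luminescence.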
Lassa entry inh – blocks Lassa virus binding to or entry into cells; Lassa virus pseudotype entry inhibition, cell reporter; Potency, µM (top dose mostly 37.9 µM), actives largely listed as inhibitors; 300,000 tested, 1.2% active; AID 540256; calls by dose curve; tested in HEK293 cells; also: nearly all actives have a fitted effect of over 50% in size
A number is an active result; - = inactive; ? = inconclusive; . = no result given; [ ] = remark or other dose. Unless noted, calls follow the shape of the dose curve; as a rule, active = well fitted curve in the direction sought with a large enough effect; inconclusive = small, poorly fitted or top-dose-only effect, or another doubt; inactive = no such curve, though single readings can be large; an effect the other way counts as inactive or inconclusive.

SMILES	MARV entry inh	HCV inhibitor	Sm TGR block	FMDV inh	RE007 growth inh	Lassa entry inh
COCCCNC(=O)Cn1c(=O)nc(-c2ccccc2)c2ccccc21	.	.	-	-	.	-
O=C(CSc1nc(-c2ccco2)cc(C(F)(F)F)n1)Nc1ccc2c(c1)OCO2	-	3.5µM	-	?	-	-
Cc1nn2c(N3CCCC3)c3c(nc2c1-c1ccccc1)CCC3	-	-	11µM	-	-	-
CN(C)CCCN(C(=O)c1ccco1)c1nc2ccc(F)cc2s1	.	?	-	-	-	.
CCN(CC)c1ccc(/C=N/NC(=S)NCc2ccccc2)cc1	?	-	-	-	-	?
COCCNC(=S)Nc1cc(OC)c(NC(=O)c2ccco2)cc1OC	-	13µM	-	-	-	-
COC(=O)[C@@](NC(C)=O)(Nc1ccccn1)C(F)(F)F	-	.	.	.	.	.
CSc1nnc2c(n1)[nH]c1c(C)cccc12	-	-	-	.	?	-
C[C@H](CO)N1C[C@H](C)[C@@H](CN(C)C(=O)Nc2ccc(C(F)(F)F)cc2)Oc2ccc(NS(=O)(=O)c3ccc(F)cc3)cc2C1=O	.	-	.	-	-	.
Cc1ccc(S(=O)(=O)C(CNC(=O)C(=O)NCCc2ccccc2)c2ccco2)cc1 (stereo unspecified)	.	.	44.7µM	?	.	-
COc1ccc(CNC(=O)c2ccc3ccccc3n2)cc1OC	?	10µM	-	?	-	?
CC(=O)c1cc(NC(=O)c2cccc(C(F)(F)F)c2)c(=O)oc1C	?	-	35µM	-	-	-
Cc1ccccc1CNc1ncnc2cc(Cl)ccc12	-	-	?	?	-	-
Cc1ccccc1N=Nc1c(O)n(C)c2ccccc12	.	-	35µM	-	-	.
COC(=O)C(CCSC)Nc1ncnc2onc(-c3ccc(F)cc3)c12 (stereo unspecified)	-	.	-	-	.	-
COc1ccc(CNc2cc(-c3ccccc3C)ncn2)c(OC)c1	.	.	.	-	.	.
COc1ccc(NC(=O)C2CCCN(C(=O)c3cnn(-c4ccccc4)c3-n3cccc3)C2)cc1 (stereo unspecified)	?	.	-	-	.	?
O=C(Nc1cc(F)ccc1F)N1CCN(c2ccnc3cc(Cl)ccc23)CC1	.	11.2µM	-	31.6µM	-	.
CC(C)(C)c1ccc(/C=C/C(=O)c2ccc(NC3=NCCCS3)cc2)cc1	-	11µM	-	-	?	.
NS(=O)(=O)c1ccc(CCNc2nc(CN3CCCCC3)nc3sc4c(c23)CCC4)cc1	20.6µM	?	-	-	-	-
COCCCN=C1NN=C(c2cc(C)n(-c3ccccc3F)c2C)CS1	2.06µM	?	-	-	-	14.6µM
O=C(Nc1c(F)cccc1F)c1ccc2c(c1)CCN2S(=O)(=O)c1ccccc1	-	?	-	0.316µM	-	?
CC(=O)n1cc([C@@H]2C=C(C(=O)NCc3ccccc3)O[C@H](OCc3ccc(CO)cc3)C2)c2ccccc21	.	?	50µM	-	-	.
CCN1C(=O)c2cccc3c(S(=O)(=O)N(C(C)=O)c4ccc(OC(C)=O)cc4)ccc1c23	.	?	.	-	-	.
CCN(CC)C(=O)Cn1cc(S(=O)(=O)CC(=O)Nc2ccc(C(N)=O)cc2)c2ccccc21	.	0.56µM	?	-	-	.
SMILES	MARV entry inh	HCV inhibitor	Sm TGR block	FMDV inh	RE007 growth inh	Lassa entry inh
CC1=CC(c2ccc(Cl)cc2)n2ncnc2N1 (stereo unspecified)	.	0.89µM	.	-	-	.
COc1cccc(CSc2nc3sc(C)c(C)c3c(=O)n2Cc2ccco2)c1	15µM	-	-	-	-	?
Cc1cc(Nc2ccccc2)nc(NCc2ccccc2)n1	?	?	-	-	-	?
CCOC(=O)c1c(C)[nH]c(CCC(=O)Nc2ccc(C)c(F)c2)c1C	.	.	-	-	.	-
Cc1ccc(CNC(=O)CCCCCn2c(=O)c3sccc3n(CC(=O)Nc3c(C)cc(C)cc3C)c2=O)cc1	-	.	-	-	.	-
Cc1cccc2cc(C#N)c(NCCNC(=S)NCCCN3CCOCC3)nc12	?	11µM	-	.	-	-
Cc1ccc(/C=C/C(=O)c2ccccc(=O)c2O)c(C)c1	?	?	14µM	?	?	?
O=C(COC(=O)c1c2ccccc2cc2ccccc12)NCC(F)(F)F	-	11µM	-	-	-	-
CCOc1ccccc1NC(=O)c1nc(S(=O)(=O)Cc2cccc(C)c2)ncc1Cl	-	2.82µM	7.08µM	14.1µM	-	-
COc1ccc(C(CNC(=O)CSc2ccccc2C)N(C)C)cc1 (stereo unspecified)	-	-	-	-	-	-
O=C(OC1CCOC1=O)c1ccc(CO)cc1 (stereo unspecified)	-	-	-	-	-	-
COc1ccc(N2CCN(c3csc4ccc(Cl)cc4c3=O)CC2)cc1	.	.	-	-	.	-
CC1CCN(c2ccc(-c3nc(C(C)C)no3)cc2[N+](=O)[O-])CC1	-	.	-	-	.	-
CC1(c2ccc(Cl)cc2)NC(=O)N(CC(=O)N2CCCC2)C1=O (stereo unspecified)	-	16µM	-	-	-	-
COc1cc(NC(=O)C2=C(N3CCOCC3)/C(=C/c3ccc(Cl)cc3)CC2)cc(OC)c1OC	16µM	-	-	?	?	-
O=C1Nc2ccc(Br)cc2/C1=N\N=C\C1=C(N2CCOCC2)C(=C/c2ccccc2)/CC1	-	-	.	?	-	-
Cn1cc(CN2CCC(C3(c4ccccn4)NC(=O)N(CC4CCCO4)C3=O)CC2)c2ccccc21 (stereo unspecified)	.	.	.	-	.	.
COc1cnc(-c2ccccn2)nc1Oc1ccccc1Cl	-	?	-	-	-	-
COCc1cc(CN2CCN(C)CC2)c(O)c2ncccc12	?	?	14µM	-	-	?
Oc1c(CN2CCOCC2)cc(CN2CCOCC2)c(O)c1O	-	-	.	-	-	-
O=C(CCSc1ccccc1)N1CCCC1	-	-	-	-	-	?
CC(C)(C)S(=O)N1Cc2ccc(CO)cc2[C@H]1CCO (stereo partly specified)	.	-	.	-	-	.
O=C(CN1CCCCC1)c1ccccc1Cl	-	-	-	-	-	-
COc1cc(CN2CCN(c3ccccc3F)CC2)cc(OC)c1O	-	-	14µM	-	-	-
COc1ccc(NS(=O)(=O)c2c(F)cccc2F)cc1S(=O)(=O)N1CCOCC1	-	-	40µM	-	-	-
SMILES	MARV entry inh	HCV inhibitor	Sm TGR block	FMDV inh	RE007 growth inh	Lassa entry inh
COc1ccc2c(CNCc3cccs3)c(C(=O)O)n(Cc3ccc(F)cc3Cl)c2c1	.	.	-	-	.	-
CCOc1ccc(Cl)cc1-c1cc(C(=O)Nc2ccc(C(C)C)cc2)[nH]n1	.	.	.	-	-	.
CC(=O)c1cccc(NC(=O)CCS(=O)(=O)c2ccc(Br)s2)c1	?	-	40µM	-	-	-
Cc1ccc(C(=O)Nc2ccc(N3CCOCC3)cc2)cc1S(=O)(=O)N1CCCCC1	.	?	-	-	-	.
Cc1ccc(Cn2ccsc2=NC(=O)COC(=O)c2ccc(O)cc2O)cc1	.	11µM	-	-	-	.
CCOC(=O)N1CCN(Cc2cc(Cl)c3cccnc3c2O)CC1	?	4µM	32µM	-	?	?
CC(C)c1ccc(/C=C/C(=O)Nc2nn[nH]n2)cc1	.	.	-	.	.	.
